Records with an inconclusive call do not appear. Entries that show only a call come without a potency. Active and inactive are the calls of the source. Calls come from the whole dose curve; as a rule, active = well fitted inhibition curve with a large enough effect; inconclusive = small, poorly fitted or top-dose-only effect; inactive = flat fitted curve, though single readings scatter.
Potency is the fitted concentration of half-maximal effect.

For the test, the system named is CP203. In words: qHTS profiling for inhibitors of Plasmodium falciparum proliferation (AID 504749). Note: nearly all actives have a fitted effect of over 60% in size. As to conditions: P. falciparum in erythrocytes, SYBR Green DNA, 72 h; series mostly up to 28.7 µM. The source says: NIH National Institute of Allergy and Infectious Diseases [NIAID] NIH Chemical Genomics Center [NCGC] MLPCN Grant: None Assay Provider: Xinzhuan Su, NIAID NCGC Assay Overview: Plasmodium falciparum is a virulent malarial parasite that kills 1-2 million people worldwide each year. Transmitted by mosquitoes, the sporozoite form of the parasite enters the blood stream to infect hepatocytes, where they become merozoites that infect red blood cells (erythrocytes). Within erythrocytes, merozoites begin a […] cycle of growth and division, after which the parasite is released to infect new red blood cells. Gametocytes, which form within erythrocytes as well, circulate in the bloodstream and are ingested by the mosquito, thereby completing the life cycle. To profile malarial isolates for differential chemical responses and to identify inhibitors of malarial growth, an assay that measures P. falciparum growth and replication within erythrocytes was employed. This assay uses a DNA binding fluorescent dye (SYBR Green) to detect parasite DNA following cell lysis. Because mature erythrocytes lack DNA, only Plasmodium-derived DNA is detected.
NCGC Assay Protocol Summary: The SYBR Green viability assay was adapted from a method described previously (Plouffe et al., 2008). For screening 3 ul culture medium was dispensed into 1536 well black clear bottom plates (Aurora Biotechnologies) using a Multidrop Combi (Thermo Fisher Scientific Inc.), 23 nL compounds in DMSO were added by a pin tool (Kalypsys), and 5 ul of erythrocytes infected with P. falciparum (0.3% parasitemia, 2.5% hematocrit final concentration) were added. The plates were incubated at 37 C in a humidified incubator in 5% CO2 for 72 h, and 2 ul lysis buffer (20 mM Tris HCl, 10 mM EDTA, 0.16% saponin, 1.6% triton X, 10X SYBR Green I supplied as 10,000X […] by Invitrogen) was added to each well. The plates were mixed for 25 sec with gentle shaking and incubated overnight at room temperature in the dark. The following morning, fluorescence intensity at 485(14) nm excitation and 535(25) nm emission wavelengths was measured on an EnVision (Perkin Elmer) plate reader. Plate reads were normalized relative to the control inhibitor (0.29 uM artemisinin) and vehicle (DMSO) wells present on each plate and then corrected by an algorithm using vehicle-only control plates at the beginning and end of the compound plate stack.
On the technique in general: qHTS replaces the single test concentration by a dilution series.
Take `O=c1n(CCCN2CCN(c3cccc(Cl)c3)CC2)nc2ccccn12`: the Potency result was “inactive”.

On to `CC(C)NCC(O)COc1ccc(COCCOC(C)C)cc1` (stereo not given), for which the Potency entry was “inactive”.

`NS(=O)(=O)c1cc2c(cc1Cl)NC=NS2(=O)=O`: the Potency result was “inactive”.

Turning to `Cc1cn[nH]c1`, the Potency result was “inactive”.

For the compound `C1COC(NC(C2CC2)C2CC2)=N1`, the Potency result was “inactive”.

Consider `COc1ccc2nc(S(=O)Cc3ncc(C)c(OC)c3C)[nH]c2c1` (stereo not given), for which the Potency entry is “inactive”.

`Oc1ccc(C2CNCCc3c2cc(O)c(O)c3Cl)cc1` (stereo not given): the Potency entry was “inactive”.

Turning to `Cc1ccccc1C(OCCN(C)C)c1ccccc1` (stereo not given), the Potency is 13.5 µM (active).

For the compound `CCCc1nn(C)c2c(=O)[nH]c(-c3cc(S(=O)(=O)N4CCN(C)CC4)ccc3OCC)nc12`, the Potency entry was “inactive”.

For `Clc1cccc(Cl)c1NC1=NCCN1`, the Potency result is “inactive”.

In the case of `NCCCC(N)(C(=O)O)C(F)F` (stereo not given), the Potency entry was “inactive”.

Regarding `O=C1CCC(N2C(=O)c3ccccc3C2=O)C(=O)N1` (stereo not given), the Potency result was “inactive”.

Consider `O=NN(CCCl)C(=O)NCCCl`, for which the Potency result was “inactive”.

With `CCCc1nc2c(C)cc(-c3nc4ccccc4n3C)cc2n1Cc1ccc(-c2ccccc2C(=O)O)cc1`, the Potency entry was “inactive”.

For the compound `NC(N)=NC(=O)c1nc(Cl)c(N)nc1N`, the Potency was 19 µM (active).

`N[C@@H]1CONC1=O`: the Potency entry is “inactive”.

For the compound `NC(=O)c1cnccn1`, the Potency entry is “inactive”.

In the case of `CC(c1cc2ccccc2s1)N(O)C(N)=O` (stereo not given), the Potency result was “inactive”.

For `CC(C)C[C@H](NC(=O)[C@@H](O)[C@H](N)Cc1ccccc1)C(=O)O`, the Potency is 6.01 µM (active).

Regarding `N=c1nc(N2CCCCC2)cc(N)n1O`, the Potency result is “inactive”.

Regarding `NC[C@H](O)c1ccc(O)c(O)c1`, the Potency result is “inactive”.

On to `CN1CCN(CCCN2c3ccccc3Sc3ccc(C(F)(F)F)cc32)CC1`, for which the Potency is 15.1 µM (active).

As for `CNC[C@H](O)c1cccc(O)c1`, the Potency entry was “inactive”.

As to `CC(C[N+](C)(C)C)OC(N)=O` (stereo not given), the Potency result was “inactive”.

For `CCOC(=O)C1=C[C@]2(CC)CCCN3CCc4c(n1c1ccccc41)[C@@H]32`, the Potency was 16.9 µM (active).

Turning to `O=C1CCc2cc(OCCCCc3nnnn3C3CCCCC3)ccc2N1`, the Potency entry was “inactive”.

`CCOC(=O)C1=C[C@@]2(CC)CCCN3CCc4c(n1c1ccccc41)[C@H]32`: the Potency was 15.1 µM (active).

As to `Nc1nc2c(ncn2COCCO)c(=O)[nH]1`, the Potency result was “inactive”.

As for `CCCCNc1cc(C(=O)O)cc(S(N)(=O)=O)c1Oc1ccccc1`, the Potency entry was “inactive”.

For `Cn1cnc([N+](=O)[O-])c1Sc1ncnc2nc[nH]c12`, the Potency result is “inactive”.

Regarding `CCc1ccc(CCOc2ccc(CC3SC(=O)NC3=O)cc2)nc1` (stereo not given), the Potency entry was “inactive”.

As for `Clc1ccc(Nc2nnc(Cc3ccncc3)c3ccccc23)cc1`, the Potency result was “inactive”.

Take `Cc1ccc(N(CC2=NCCN2)c2cccc(O)c2)cc1`: the Potency entry is “inactive”.

In the case of `CC(=O)Oc1ccccc1C(=O)O`, the Potency entry was “inactive”.

As for `NCCc1ccc(O)c(O)c1`, the Potency result was “inactive”.

Take `Cc1oncc1C(=O)Nc1ccc(C(F)(F)F)cc1`: the Potency result is “inactive”.

For the compound `NNCCc1ccccc1`, the Potency result was “inactive”.

On to `Nc1ccc(S(=O)(=O)Nc2ccnn2-c2ccccc2)cc1`, for which the Potency entry was “inactive”.

`Cc1[nH]c(=O)c(C#N)cc1-c1ccc2nccn2c1`: the Potency entry was “inactive”.

Consider `N#Cc1ccc(C(c2ccc(C#N)cc2)n2cncn2)cc1`, for which the Potency result was “inactive”.

The record behind these values is PubChem BioAssay (NCATS).
